# Target: FKTN
# Assay: pooled miR-30 sensor sort-seq; sequence = guide strand
# Conditions: shRNA
# Also: reference of the scale not given here.
row,Sequence,sensor-assay potency score (higher = more potent)
1,TTCCAAGCTGTCTTCTACCTTC,-0.104
2,TTTTACATCATCTTTTCCCTGG,0.348
3,TTTGACTTGTTCAAAGTTCTTA,0.733
4,TCCATCAACAGTAACTTGCTGT,-0.268
5,TTGCATTGTCGATACCATCCTA,-0.0659
6,TAGTACAACTGAAACAGCAGAA,0.161
7,TTGTTTAATGTTTTCGCTGCTA,0.0989
8,TTGACTTGTTCAAAGTTCTTAT,-0.62
9,TTTTAAACAGTTATCTACCTTT,0.405
10,TGCATTGTCGATACCATCCTAG,-0.739
11,TAGACAAGTTCCACTGCTCAGC,-0.942
12,TAAACCTAGAGTGTGGTACTTC,0.175
13,TTTCCTGTCAATGTGTTCTTTA,-0.407
14,TAGAGTGTGGTACTTCTTCTAC,-0.462
15,TAAATAGTGCTTGTAGTAGTAC,-0.0376
16,TGCATTGTGAAGTAGAGCCATG,-1.03
17,ATTTTGACAAACCAGCTCCATT,-1.46
18,TTTAAGTCTCAAGTGGCCGTGC,0.148
19,ATGTCTACAAACTCAGTCCAGC,-1.47

# Target: FLG
# Assay: as above
# Conditions: shRNA
row,Sequence,sensor-assay potency score (higher = more potent)
1,TTCAGAACTAGATTCATGCCTT,0.702
2,TAGACTCATAATATGCTTGAGC,-0.577
3,TTGTCTGCTGACACTTCTGGAT,-0.488
4,TTTATCATGATGACTGTGCTTT,0.582
5,TTTACTTGAGTTATGATGGTTT,0.102
6,TTTTTTTGAATATTGCTTGAAA,-0.0278
7,TCTATTGTTTCTTCTTTCCAGA,-0.556
8,TTTGTCTGCTTGCACTTCTGGA,-0.568
9,TTTGTCTGCTGACACTTCTGGA,-0.531
10,TTTCTTCTAATAGACTATCAGT,-0.739
11,TTGATTGTTCCTCATTACGTGT,-0.377
12,AATTGTAACTAACACTTCCGTG,-0.414
13,TTCTAATAGACTATCAGTGGTG,-0.268
14,TTGTTCTGCTTGCACTTCTGGA,-0.702
15,ATTGTAACTAACACTTCCGTGC,0.359
16,TATGAGTAGGTGAATATCCTTT,-0.066
17,TTTTGAGTCATTCTTCCTGTAT,-0.417
18,TAGAATGGCCACATAAACCTGG,0.301
19,TTTCATAATCATATACTCCTTC,0.805
20,TAGAGTCTGACTGTACAGGTGA,0.79
21,TAATCTAGTATTTTCAGTCTTG,0.133

# Source: the OligoGym collection
